Source: PubChem
T cruzi growth-1: T. cruzi proliferation inhibition; inhibition, % at 8.34 µM; 77,000 tested, 5.9% active; AID 624255; T. cruzi beta-gal in NIH3T3, GalScreen luminescence, 90 h;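 active = mean inhibition above about 93%, with at least 55% of replicates each passing it, limit read from the data, passing the limit was not always enough; inconclusive = only one of those two conditions holds; inactive = neither condition holds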
C diff HTS: C. difficile growth inhibition; Clostridium difficile clinical isolate growth, OD600, 24 h; stronger effect = lower value; growth activity, negative = inhibition, % at 16 µg/mL (by protocol); 86,000 tested, 0.25% active;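 active = mean growth activity at or below -80% and every replicate also at or below -80%; inconclusive = mean at or below -80% but some replicate above -80%; inactive = mean growth activity above -80%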
T cruzi growth-2: inhibitors of T. cruzi proliferation; shares compounds with T cruzi growth-1; T. cruzi beta-gal in NIH3T3, GalScreen luminescence, 90 h; inhibition, % at 8.35 µM; 5,600 tested, 72% active; AID 651739;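 active = mean replicate inhibition above about 95% and at least 55% of replicates individually reaching it, limit read from the data; inconclusive = only one of the two criteria is met; inactive = neither criterion is met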
T cruzi growth-3: inhibitors of T. cruzi proliferation; shares compounds with T cruzi growth-1; T. cruzi beta-gal in NIH3T3, GalScreen luminescence, 90 h; inhibition, % at 2.09 µM; 5,600 tested, 21% active;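 active = mean inhibition above about 95%, with at least 55% of replicates also reaching it, limit read from the data; inconclusive = meets just one of the two conditions; inactive = meets neither condition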
3T3 cytotox: kills mouse NIH/3T3 fibroblasts | 5,600 tested, 14% active | cytotoxicity (signal decrease), % at 8.35 µM | shares compounds with T cruzi growth-1 | AID 651742 | NIH/3T3 viability, CellTiter-Glo ATP luminescence, 90 h;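 active = mean signal decrease across replicates above about 35% based on untreated-well scatter, with enough replicates individually passing, limit read from the data; inconclusive = no rule stated though some were filed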
NIH3T3 tox 2: NIH/3T3 (mouse) viability loss; inhibition, % at 24.9 µM; shares compounds with T cruzi growth-1; NIH/3T3 viability, CellTiter-Glo ATP luminescence, 90 h; AID 651744; 5,600 tested, 56% active;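 active = mean loss of cell viability signal at or above a set limit, and enough replicates individually reaching it; inconclusive = meets only the mean limit or only the replicate share; inactive = meets neither condition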
Of the large screens only hits and unclear results are named; the others gave an inactive call (follow-up assays come after a bar, where shown); ! = repeats disagree. Shown is part of a subset that was picked to be rich in hits.

Cc1ccc(-c2ccc3c(c2)O[C@H](CN(C)Cc2ccc(C(=O)O)cc2)[C@@H](C)CN([C@H](C)CO)S3(=O)=O)cc1	none
CNC[C@@H]1Oc2ccc(NC(=O)Cn3cnnn3)cc2C(=O)N([C@@H](C)CO)C[C@H]1C	none
C[C@@H]1CN([C@@H](C)CO)C(=O)c2cc(NS(=O)(=O)c3cn(C)cn3)ccc2O[C@@H]1CN(C)Cc1ccccc1	none
C[C@H]1CCCCO[C@@H](CN(C)C(=O)Nc2cccc3ccccc23)[C@@H](C)CN([C@@H](C)CO)C(=O)c2cc(NS(=O)(=O)c3ccc(F)cc3)ccc2O1	T cruzi growth-1 109 | T cruzi growth-2 107 | T cruzi growth-3 inactive | 3T3 cytotox inactive | NIH3T3 tox 2 inactive
C[C@@H]1CCCCO[C@@H](CN(C)CC2CC2)[C@H](C)CN([C@H](C)CO)C(=O)c2cc(NC(=O)Nc3ccccc3)ccc2O1	none (no result: C diff HTS)
C/C=C/c1ccc([C@@H]2[C@H](CO)N(C(=O)CN(C)C)C23CN(C(=O)C2CCCC2)C3)cc1	none (no result: T cruzi growth-1)
O=C(Nc1ccc(Cl)cc1)N[C@H]1CC[C@H](CCNS(=O)(=O)c2ccccc2F)O[C@H]1CO	none
C[C@H](O)C#Cc1ccc2c(c1)O[C@H](CN(C)Cc1ccncc1)[C@H](C)CN([C@H](C)CO)S2(=O)=O	none
Cc1ccc(-c2ccc3c(c2)O[C@@H](CN(C)C(=O)C2CCCCC2)[C@H](C)CN([C@@H](C)CO)S3(=O)=O)cc1	T cruzi growth-1 120 (no result: C diff HTS) | T cruzi growth-2 108 | T cruzi growth-3 inconclusive | 3T3 cytotox inactive | NIH3T3 tox 2 97
C[C@H](CO)N1C[C@H](C)[C@H](CN(C)S(=O)(=O)c2ccc(F)cc2)Oc2cc(C3=CCCC3)ccc2S1(=O)=O	T cruzi growth-1 118 | T cruzi growth-2 108 | T cruzi growth-3 inactive | 3T3 cytotox 37 | NIH3T3 tox 2 24
C[C@@H]1CN([C@@H](C)CO)C(=O)c2cc(-c3ccc(C(=O)N(C)C)cc3)cnc2O[C@@H]1CN(C)C(=O)C1CC1	none
Cc1noc(C)c1S(=O)(=O)Nc1ccc2c(c1)CC(=O)N([C@@H](C)CO)C[C@@H](C)[C@@H](CN(C)S(=O)(=O)c1ccc(Cl)cc1)O2	T cruzi growth-1 inconclusive | T cruzi growth-2 inactive | T cruzi growth-3 inactive | 3T3 cytotox inactive | NIH3T3 tox 2 39
COc1ccccc1CNC(=O)C[C@@H]1CC[C@H]2[C@@H](COC[C@H](O)CN2Cc2ccc3c(c2)OCO3)O1	T cruzi growth-1 101.3 | T cruzi growth-2 inactive | T cruzi growth-3 inactive | 3T3 cytotox inactive | NIH3T3 tox 2 inactive
O=C(C[C@H]1CC[C@@H]2[C@H](COC[C@H](O)CN2S(=O)(=O)c2ccccc2)O1)Nc1ccc(-c2ccccc2)cc1	none (no result: C diff HTS)
CC(C)C#Cc1ccc2c(c1)O[C@H](CN(C)C(=O)c1ccccc1)[C@H](C)CN([C@H](C)CO)S2(=O)=O	none
C[C@H](CO)N1C[C@H](C)[C@@H](CN(C)S(=O)(=O)c2ccc(F)cc2)Oc2ccc(NC(=O)Cn3cnnn3)cc2CC1=O	none
CO[C@@H]1CN(C)C(=O)c2ccc(NC(=O)Nc3ccc(F)cc3)cc2OC[C@H](C)NC[C@H]1C	none
C[C@@H]1CN([C@H](C)CO)S(=O)(=O)c2ccc(C#C[C@@H](C)O)cc2O[C@@H]1CN(C)Cc1ccncc1	none
CC=Cc1ccc2n(c1=O)C[C@H]1[C@H](CO)[C@@H](C(=O)NCCc3ccccc3)[C@@H]2N1C (mixture of isomers)	none
C[C@H](CO)N1C[C@H](C)[C@H](CN(C)Cc2ccc3c(c2)OCO3)Oc2ccc(NC(=O)Cc3ccccc3)cc2CC1=O	T cruzi growth-1 106 | T cruzi growth-2 inactive | T cruzi growth-3 inactive | 3T3 cytotox inactive | NIH3T3 tox 2 inactive
Cc1ccc(S(=O)(=O)N(C)C[C@@H]2OCCCC[C@@H](C)Oc3ccc(NS(=O)(=O)c4ccc(F)cc4)cc3C(=O)N([C@@H](C)CO)C[C@H]2C)cc1	none
CN1C(=O)c2cc(NC(=O)Cc3ccccc3)ccc2OC[C@H]2O[C@@H](CC(=O)NCC3CC3)CC[C@H]21	none
CC(C)NC(=O)N1CCCCN2[C@H](CO)[C@H](c3ccc(C#C[C@@H](C)O)cc3)[C@@H]2C1	none
COc1ccc2c3c([nH]c2c1)[C@@H](CO)N(C(=O)Nc1ccc(F)cc1)CC31CN(C(=O)Nc2ccc3c(c2)OCO3)C1	none (no result: T cruzi growth-1)
C[C@H](CO)N1C[C@H](C)[C@H](CN(C)Cc2ccc(F)cc2)Oc2ncc(-c3cc4ccccc4o3)cc2C1=O	none (no result: T cruzi growth-1)
Cc1ccc(-c2ccc3c(c2)O[C@H](CN(C)C(=O)C2CCCCC2)[C@@H](C)CN([C@H](C)CO)S3(=O)=O)cc1	T cruzi growth-1 112 (no result: C diff HTS) | T cruzi growth-2 108 | T cruzi growth-3 103 | 3T3 cytotox inactive | NIH3T3 tox 2 94
C[C@H](CO)N1C[C@H](C)[C@H](CN(C)S(=O)(=O)c2ccccc2)Oc2ncc(C#Cc3ccccc3F)cc2C1=O	T cruzi growth-1 113 | T cruzi growth-2 104 | T cruzi growth-3 inactive | 3T3 cytotox inactive | NIH3T3 tox 2 55
COc1ccc(S(=O)(=O)Nc2ccc3c(c2)CC(=O)N([C@@H](C)CO)C[C@H](C)[C@@H](CN(C)Cc2ccccc2)O3)cc1	none
CN1C(=O)c2cc(NS(=O)(=O)c3cccc(F)c3)ccc2OC[C@@H]2O[C@@H](CC(=O)NCCN3CCCCC3)CC[C@@H]21	none
Cc1noc(C)c1NC(=O)N(C)C[C@@H]1Oc2c(NS(C)(=O)=O)cccc2C(=O)N([C@@H](C)CO)C[C@H]1C	none
N#C[C@@H]1[C@H](c2ccc(-c3cncnc3)cc2)[C@H](CO)N1C(=O)C1CCC1	T cruzi growth-1 101 | T cruzi growth-2 inactive | T cruzi growth-3 inactive | 3T3 cytotox inactive | NIH3T3 tox 2 inactive
CN1C(=O)c2cc(NC(=O)c3ccc(F)c(F)c3)ccc2OC[C@H]2O[C@@H](CC(=O)N[C@H]3CCN(Cc4ccccc4)C3)CC[C@H]21	T cruzi growth-1 103 | T cruzi growth-2 inactive | T cruzi growth-3 inactive | 3T3 cytotox inactive | NIH3T3 tox 2 inconclusive
CC(C)C#Cc1ccc2c(c1)O[C@@H](CN(C)Cc1ccccn1)[C@H](C)CN([C@H](C)CO)S2(=O)=O	none
CNC[C@H]1OCCCC[C@@H](C)Oc2ccc(NC(=O)NC3CCCCC3)cc2C(=O)N([C@H](C)CO)C[C@@H]1C	none
C[C@H]1CN([C@@H](C)CO)C(=O)Cc2cc(NS(=O)(=O)c3ccc(F)cc3)ccc2O[C@H]1CN(C)S(=O)(=O)c1cn(C)cn1	none
C[C@@H]1CN([C@@H](C)CO)C(=O)c2ccccc2-c2ccccc2CO[C@H]1CN(C)S(=O)(=O)c1ccc(C(F)(F)F)cc1	T cruzi growth-1 114 | T cruzi growth-2 103 | T cruzi growth-3 inactive | 3T3 cytotox inactive | NIH3T3 tox 2 30
